# This is one part of the list. Activity calls are given as the source filed them. Rule as the data show it, unless noted: active = inhibition above about 40%; inactive = the rest.
# Assays:
# [1] = NF-kB reporter suppression in CF airway cells – cell-based, GFP fluorescence, single concentration, confirmation (AID 602472); details: KKLEB CF airway cells, PAF-induced NF-kB-GFP fluorescence, overnight; at 5 µM; stronger effect = higher value;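 also: stimulus PAF is a Pseudomonas aeruginosa filtrate and not platelet activating factor; plate controls were DMSO wells with stimulus for no effect and unstimulated DMSO wells for full effect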
# [2] = NFkB reporter suppression in cystic fibrosis bronchial cells – cell-based, uHTS hits, panel, cytotoxicity readout, dose response (AID 624344); details: CF bronchial epithelial cells, PAF-induced NFkB reporter inhibition, with PAF, run 1; at 79 µM (top of the series) unless noted
# [3] = as above; details: CF bronchial epithelial cells, PAF-induced NFkB reporter inhibition, with PAF, run 2; at 79 µM (top of the series) unless noted
# [4] = HIF-2a driven luciferase blockers, single dose – luminescence, 786-0 RCC cells, confirmation (AID 651580;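 active = mean inhibition across four replicates of at least 40 percent at the single tested concentration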); details: HIF-2a luciferase reporter luminescence, overnight, at 18.8 µM, stronger effect = higher value
# [5] = HIF-1a luciferase reporter signal reduction – MiaPaCa-2 cells, single concentration, counter-screen for HIF-2a inhibitor project, confirmation (AID 651589;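 active = mean inhibition of the reporter signal across four replicates at the single tested dose of 50% or more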); details: MiaPaCa-2 HIF-1a luciferase reporter, desferoxamine, overnight; at 18.8 µM; stronger effect = higher value
# PEG-3 [6] = target: PEG-3 (UniProt Q6IN02); experiment: inhibition of PEG-3 promoter-driven reporter – cell-based, HeLa, luciferase, CREF/GAPDH counter-screen panel, dose response (AID 624167); details: CREF/GAPDH counter-screens; HeLa PEG-Prom luciferase reporter, overnight, run 1, dose range 1, at 100 µM (top of the series) unless noted
# PEG-3 [7] = target: PEG-3 (UniProt Q6IN02); experiment: as above; details: CREF/GAPDH counter-screens; HeLa PEG-Prom luciferase reporter, overnight, run 2, dose range 1, at 100 µM (top of the series) unless noted
# [8] = target: Tumor necrosis factor receptor superfamily member 10B (Homo sapiens) (UniProt O14763); experiment: viability loss of caspase-8 NB7 cells with TRAIL – with/without TRAIL, luminescence panel, confirmation (AID 651596; in the data active = activity above about 50%); details: NB7 neuroblastoma + caspase-8, TRAIL sensitization, NB7 Caspase-8, with TRAIL, mean of runs, at 10 µM, stronger effect = higher value
# [9] = as above; details: NB7 neuroblastoma + caspase-8, without TRAIL, NB7 Caspase-8, without TRAIL, mean of runs, at 10 µM
# PEG-3, sequence (Q6IN02 whole entry, looked up): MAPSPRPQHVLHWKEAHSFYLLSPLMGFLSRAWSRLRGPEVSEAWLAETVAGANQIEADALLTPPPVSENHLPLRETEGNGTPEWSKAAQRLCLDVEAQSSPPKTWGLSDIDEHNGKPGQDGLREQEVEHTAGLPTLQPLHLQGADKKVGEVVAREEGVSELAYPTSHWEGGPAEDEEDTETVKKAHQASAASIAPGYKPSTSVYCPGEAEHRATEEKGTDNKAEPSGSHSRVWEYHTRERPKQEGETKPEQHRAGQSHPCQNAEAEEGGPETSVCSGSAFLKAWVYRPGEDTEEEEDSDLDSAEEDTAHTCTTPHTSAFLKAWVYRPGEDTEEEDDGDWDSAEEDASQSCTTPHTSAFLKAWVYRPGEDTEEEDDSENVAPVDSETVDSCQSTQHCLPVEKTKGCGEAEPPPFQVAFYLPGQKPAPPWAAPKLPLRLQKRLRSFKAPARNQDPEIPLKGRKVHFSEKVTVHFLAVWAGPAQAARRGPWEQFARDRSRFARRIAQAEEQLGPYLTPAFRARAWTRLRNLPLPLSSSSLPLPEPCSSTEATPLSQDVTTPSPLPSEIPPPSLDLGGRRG
# Tumor necrosis factor receptor superfamily member 10B (Homo sapiens), sequence (O14763 whole entry, looked up): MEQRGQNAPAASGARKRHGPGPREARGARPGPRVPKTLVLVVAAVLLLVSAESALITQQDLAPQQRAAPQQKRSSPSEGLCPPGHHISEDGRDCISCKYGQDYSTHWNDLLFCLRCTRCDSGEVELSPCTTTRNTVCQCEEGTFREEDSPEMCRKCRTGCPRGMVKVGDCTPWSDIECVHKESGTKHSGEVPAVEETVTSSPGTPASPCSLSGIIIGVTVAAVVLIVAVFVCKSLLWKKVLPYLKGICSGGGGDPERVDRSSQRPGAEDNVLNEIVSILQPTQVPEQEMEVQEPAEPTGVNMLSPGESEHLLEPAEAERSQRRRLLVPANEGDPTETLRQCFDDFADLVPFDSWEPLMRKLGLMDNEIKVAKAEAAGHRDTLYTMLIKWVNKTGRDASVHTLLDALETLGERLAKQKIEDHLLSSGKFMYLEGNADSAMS
compound,measurement,setting,value
CC(C)CC1C(=O)N(Cc2cn(Cc3ccco3)nn2)CCS(=O)(=O)N1Cc1ccc(-c2ccc(Cl)c(Cl)c2)cc1 (stereo unspecified),inhibition,[1],45.6% (active)
COC(=O)c1ccc(NC(=O)c2ccccc2NS(=O)(=O)c2ccccc2)cc1,inhibition,[1],69.8% (active)
same,inhibition,[2],118%
same,inhibition,[3],105%
CN(C)c1ccnc2sc3c(=O)n(Cc4ccccc4)cnc3c12,inhibition,[1],91.5% (active)
same,inhibition,[2],106%
same,inhibition,[3],97.7%
C=CCSc1nsc(NC(=O)Nc2cccc(C(C)=O)c2)n1,inhibition,[1],98.3% (active)
same,inhibition,[2],109%
same,inhibition,[3],101%
Clc1ccc2c(c1)C1=C(C(c3ccncc3)O2)C(c2ccc(Br)cc2)n2ncnc2N1 (stereo unspecified),inhibition,[1],50% (active)
COc1ccc(NC(=O)c2sc3nc(C)nc(N4CCN(c5ccccn5)CC4)c3c2C)c(OC)c1,inhibition,[1],38.6% (inactive)
CCc1ccc(N(CC)c2ncnc3nc[nH]c23)cc1,inhibition,[1],62.6% (active)
same,inhibition,[2],101%
same,inhibition,[3],99.3%
CCCc1nc2c(c(=O)c3ccccc3n2C)c(=O)n1C1CCCCCC1,inhibition,[1],46.9% (active)
O=C(Nc1ccc(Cl)cc1)Nc1nnc(/C=C/c2ccccc2)s1,inhibition,[1],50.8% (active)
CC(=O)Oc1c(C(=O)c2nnc(C)o2)c(=O)n(Cc2ccccc2)c2ccccc12,inhibition,[1],59% (active)
same,inhibition,[2],112%
same,inhibition,[3],101%
O=C1Nc2ccccc2/C1=C/c1ccnc2ccccc12,inhibition,[1],55% (active)
same,inhibition,[2],106%
same,inhibition,[3],111%
Cc1ccc(CCC(=O)Nc2ncc(Cc3cc(Cl)ccc3Cl)s2)o1,inhibition,[1],83.8% (active)
same,inhibition,[2],101%
same,inhibition,[3],101%
CCOC(=O)C(=Cc1ccccc1)C(=O)c1ccccc1,inhibition,[1],-122% (inactive)
same,inhibition,[4],97.2% (active)
same,inhibition,[5],108% (active)
Cc1ccc(C)c(OCC(O)CN2CCC(CN3C(=O)c4cccc5cccc(c45)C3=O)CC2)c1 (stereo unspecified),inhibition,PEG-3 [6],99.2%
same,inhibition,PEG-3 [7],96.1%
COc1ccc(CC(N)c2csc(NC(=O)Nc3cc(OC)ccc3OC)n2)cc1 (stereo unspecified),inhibition,PEG-3 [6],94.3%
same,inhibition,PEG-3 [7],98.7%
CN(CCOc1ccc(Cl)cc1)C(=O)c1cc(-c2ccco2)nc2ccccc12,inhibition,PEG-3 [6],99.6%
same,inhibition,PEG-3 [7],96.2%
NC(N)=N/N=C/c1cccc(Cl)c1Cl,inhibition,PEG-3 [6],97.9%
same,inhibition,PEG-3 [7],99.4%
CCCCCCC=C1CCC(CN2CCCC2)C1=O (stereo unspecified),inhibition,PEG-3 [6],98.4%
same,inhibition,PEG-3 [7],101%
CCN(CCN(C)C)C(=O)C1CCN(S(=O)(=O)c2c(C)noc2/C=C/c2ccccc2F)CC1,inhibition,PEG-3 [6],90.8%
same,inhibition,PEG-3 [7],97.5%
Cc1cc(Br)ccc1NC(=O)CN1C(=O)C2C3CC(c4ccccc4)C(C3)C2C1=O (stereo unspecified),inhibition,PEG-3 [6],99.9%
same,inhibition,PEG-3 [7],92.1%
O=C(NC1=C(NC2CCS(=O)(=O)C2)C(=O)c2ccccc2C1=O)c1ccccc1 (stereo unspecified),inhibition,PEG-3 [6],102%
same,inhibition,PEG-3 [7],99.7%
CC1(C)CC(NC(=O)c2cccc(S(=O)(=O)N(Cc3ccccc3)c3ccccc3)c2)CC(C)(C)N1,inhibition,PEG-3 [6],101%
same,inhibition,PEG-3 [7],102%
CC(C)c1ccc(NC(=O)Nc2nc(C(C)N)cs2)cc1 (stereo unspecified),inhibition,PEG-3 [6],100%
same,inhibition,PEG-3 [7],98.9%
COc1ccc(CN(C)C(=O)C(Cc2ccccc2)NC(=O)c2ccccc2)cc1F (stereo unspecified),inhibition,PEG-3 [6],99.1%
same,inhibition,PEG-3 [7],98.2%
CCCN(CCC)CCCNC(=S)Nc1ccc2nc(N3CCCC3)cc(C)c2c1,inhibition,PEG-3 [6],99.6%
same,inhibition,PEG-3 [7],98.1%
Cc1nc(-c2ccc(F)cc2)c(CC(=O)N(C)CC(=O)Nc2ccc(Cl)c(C(F)(F)F)c2)s1,inhibition,PEG-3 [6],99.8%
same,inhibition,PEG-3 [7],102%
COc1ccc(CN(C)C(=O)c2cc(-c3ccccc3)nc3ccc(C)cc23)c(OC)c1OC,inhibition,PEG-3 [6],94.8%
same,inhibition,PEG-3 [7],96.5%
NC(=O)C1CCN(C2=C(Cl)C(=O)c3ccccc3C2=O)CC1,inhibition,PEG-3 [6],100%
same,inhibition,PEG-3 [7],97.8%
COC(=O)c1ccc(CNC(=O)Cn2cnc3c(NCc4ccccc4)ncnc32)cc1,inhibition,PEG-3 [6],97.3%
same,inhibition,PEG-3 [7],74.3%
COc1ccc2sc3cccc(NCCN(C)C)c3c(=O)c2c1,inhibition,PEG-3 [6],98%
same,inhibition,PEG-3 [7],99.2%
COc1cc(NC(=O)Nc2nc(C(N)CCc3ccccc3)cs2)cc(OC)c1OC (stereo unspecified),inhibition,PEG-3 [6],99.2%
same,inhibition,PEG-3 [7],97.7%
COc1ccc(/C=C/C(=O)c2ccc3c(c2)OCCO3)cc1[N+](=O)[O-],inhibition,PEG-3 [6],97.9%
same,inhibition,PEG-3 [7],99%
Cc1cc(C)c2nc(N(CCCN(C)C)C(=O)c3ccc(S(=O)(=O)N4CCCCCC4)cc3)sc2c1,inhibition,PEG-3 [6],102%
same,inhibition,PEG-3 [7],100%
CCN(c1ccccc1)S(=O)(=O)c1ccc(C(=O)N(CCCN(C)C)c2nc3cc4c(cc3s2)OCO4)cc1,inhibition,PEG-3 [6],97.6%
same,inhibition,PEG-3 [7],99%
CCN1CCN(CCNC(=O)c2ccc(/C=C3\Sc4ccccc4N(Cc4ccccc4F)C3=O)cc2)CC1,inhibition,PEG-3 [6],102%
same,inhibition,PEG-3 [7],101%
Cc1cc(C)c(CN2CCN(CCCn3cnc(C(=O)Nc4ccc(C)c(C)c4)n3)CC2)c(C)c1,inhibition,PEG-3 [6],102%
same,inhibition,PEG-3 [7],101%
Cc1nn(-c2ccccc2)c(Cl)c1/C=N/NC(=O)c1nn(C)cc1[N+](=O)[O-],inhibition,[1],14.2% (inactive)
same,activity,[8],40.9%
same,activity,[9],46.5%
CC(=O)Nc1cccc(-c2ccnc3c2CC(C)(C(=O)Nc2cccc(OC(F)(F)F)c2)O3)c1 (stereo unspecified),inhibition,PEG-3 [6],68.6%
same,inhibition,PEG-3 [7],77.1%
Cc1ccc(C2=NC(=O)/C(=C/c3cc(O)c(O)c(Br)c3)S2)cc1,inhibition,PEG-3 [6],88.6%
same,inhibition,PEG-3 [7],79.4%
NCCCNc1nc(N)c([N+](=O)[O-])c(NC2CCCCC2)n1,inhibition,PEG-3 [6],96%
same,inhibition,PEG-3 [7],102%
COc1cc(/C=C/c2ccc3cccc(O)c3n2)ccc1O,inhibition,PEG-3 [6],92.4%
same,inhibition,PEG-3 [7],99.9%

# — PubChem BioAssay
